In the library only some 2.1% were active in any assay of this set; here they are far more common.
TDP43 rescue – TDP-43 toxicity inhibition in yeast. AID 652104. TDP-43 expressing yeast growth rescue, BacTiter-Glo, 24 h. Potency, µM (highest dose often 46.1 µM), inactives show at the highest dose growth rescue (activation), usual class: activators. hit rate 1.8% among 410,000; also: % of control where 0% means no effect; nearly all actives have a fitted effect of over 50% in size
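Growth rescue of TDP-43-toxic yeast measured as ATP luminescence (BacTiter-Glo). Cells grown to mid-log in raffinose, induced in galactose at OD600=0.02, exposed to compound 24 hr at 30 deg C.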
FUS suppressor – rescues growth of FUS-expressing yeast; S. cerevisiae FUS-expressing, growth rescue, OD600, 24 h; hit rate 0.24% among 390,000; Potency, µM (top dose mostly 76.6 µM), usual class: activators; AID 1347120;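 also: plate controls were DMSO vehicle for no effect and reference control for full effect; nearly all actives have a fitted effect of over 55% in size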
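Galactose (2%) drives FUS expression in yeast precultured in raffinose; seeding density OD 0.005. Test compounds incubated 24hr at 30C and 99% humidity before absorbance at 600 nm was measured.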
aSyn rescue – alpha-synuclein toxicity inhibition in yeast. Yeast expressing alpha-synuclein, growth rescue, BacTiter-Glo, 24 h. AID 652106. Potency, µM (doses to about 46.1 µM), for the others: top-dose growth rescue (activation), actives largely listed as activators. hit rate 0.14% among 370,000; also: % of control where 0% means no effect; nearly all actives have a fitted effect of over 65% in size
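Readout is rescue of growth in alpha-synuclein-expressing yeast, so inhibitors of toxicity appear as activators. Growth after 24 hr at 30 deg C in galactose medium is quantified by luminescence.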
Abeta rescue – A-beta toxicity reversal in yeast; yeast expressing A-beta42, growth rescue, OD600, 48 h; response scale: 0% DMSO, 100% iron-clioquinol control; hit rate 0.063% among 410,000; Potency, µM (highest dose often 46.1 µM), hits mostly activators; also: nearly all actives have a fitted effect of over 55% in size
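Yeast growth medium received pinned compounds, then yeast cells expressing toxic A-beta were added; plates incubated at 30 C for 48 hr. Growth read as absorbance at 600 nm, normalized to DMSO and equimolar FeCl3 plus clioquinol controls.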
* marks the source's active call; other numbers are inactive results; i = inactive; ? = inconclusive; / = not tested or not shown; ! = a repeat was not active. Calls follow the shape of the dose curve; as a rule, active = well fitted curve in the direction sought with a large enough effect; inconclusive = small, poorly fitted or top-dose-only effect, or another doubt; inactive = no such curve, though single readings can be large; an effect the other way counts as inactive or inconclusive. Potency is read from the fitted curve at half-maximal effect.

SMILES	TDP43 rescue	FUS suppressor	aSyn rescue	Abeta rescue
O=C1CCCc2[nH]c(=O)c(C(=O)NCc3ccccc3)cc21	/	/	-1%	/
O=C(O)c1cc2ccccc2[nH]1	23%	i	10%	i
CC(C)(C)C(=O)O/N=C1/C(=O)N(c2ccccc2)c2ccccc21	?	i	7.1µM*	i
O=C(Cn1nc(-c2ccco2)ccc1=O)Nc1cc(C(F)(F)F)ccc1Cl	17%	i	-10%	i
Nc1ccccc1SCC(O)Cn1ccc2ccccc21 (stereo unspecified)	18µM*	i	?	i
CN(CC(=O)Nc1ccccc1Br)C(=O)CCSc1ccc(F)cc1	14µM*	i	12%	i
COc1ccc(S(=O)(=O)Nc2ccc3c(c2)C(=O)N([C@H](C)CO)C[C@H](C)[C@@H](CN(C)S(=O)(=O)c2ccccc2)O3)cc1	0%	?	13%	i
Cc1c(Cl)ccc2sc(N3CCN(C(=O)C(C)C)CC3)nc12	22µM*	i	/	i
O=C(CCS(=O)(=O)c1nc(-c2ccc3c(c2)OCO3)cc(C(F)(F)F)n1)Nc1ccc(F)cc1F	13µM*	i	/	i
CSc1nc(N2CCOCC2)c2c3c(sc2n1)CCCC3	16µM*	?	9%	i
COc1ccc([C@H]2CC(=O)C=C(c3ccccc3)C2)cc1	18µM*	i	-1%	?
Nc1ccc(NC(=O)c2cccc(C(=O)Nc3ccc(N)cc3Cl)c2)c(Cl)c1	-16%	11µM*!	-1%	i
C=C(C)n1c(=O)n(Cc2ccccc2C)c2ccccc21	11µM*	i	0%	i
Cc1ccc(O)c(NC(=O)CCS(=O)(=O)c2nc(-c3cccs3)cc(C(F)(F)F)n2)c1	11µM*	i	/	i
Cc1ccc(-c2csc3ncn(Cc4ccc(C(=O)O)cc4)c(=O)c23)cc1C	20µM*	i	?	i
COc1ccc([C@H]2CC(=O)C=C(c3cc(Cl)ccc3C)C2)cc1	20µM*	i	14%	?
O=C1OC(Sc2ccccc2)(c2ccccc2)c2ccccc21 (stereo unspecified)	11µM*	i	14%	i
C[N+]1=C2N[C@@H](c3ccccc3)CC(=O)N2/C(=C\c2ccccc2)[C@@H]1Cc1ccccc1	/	i	/	/
NC(=O)COC(=O)c1ccccc1OCC(=O)Nc1ccc(Br)cc1	/	/	1%	/
O=C1c2ccccc2CCC12N=NCC2c1ccc(Cl)cc1 (stereo unspecified)	?	i	14%	i
CC(=O)c1sc(NC(=O)c2ccc(Cn3cc(Br)cn3)o2)nc1C	-17%	i	-5%	i
COc1cc(OC)c(NC(=O)Cn2ncn3c(cc4cc(C)ccc43)c2=O)cc1Cl	15%	i	/	i
CC(C)Oc1ccc(C(=O)O)cc1	13µM*	i	1%	i
O=C1CSc2ccc(C(=O)N3CCCC(C(=O)N4CCN(c5ccc(F)cc5)CC4)C3)cc2N1 (stereo unspecified)	/	i	/	/
CCOc1ccc2c3c(c(=O)oc2c1OCC)CCCC3	22µM*	i	-2%	i
SMILES	TDP43 rescue	FUS suppressor	aSyn rescue	Abeta rescue
COc1ccc(-c2nc3ccc(NC(=O)COC(C)=O)cc3c(=O)n2Cc2ccccc2)cc1COc1ccc(NC(C)=O)cc1	/	/	0%	/
O=S(=O)(c1cccc(Br)c1)N1CCN(c2nc(-c3cccs3)nc3ccccc23)CC1	/	/	0%	/
CCc1ccc(C(=O)c2cn(CC(=O)Nc3ccc(F)c(F)c3)c3cc(OC)c(OC)cc3c2=O)cc1	-8%	?	/	i
Cc1nn(CC(=O)Nc2ccc3c(c2)OCCO3)c(C)c1[N+](=O)[O-]	6.3µM*	i	3%	i
CCn1c2ccccc2c2cc(N)ccc21	0%	i	-1%	i
Cc1ccc2c(Cl)cc(Cl)c(OCC(=O)O)c2n1	14µM*	i	-8%	i
Cc1ccc(NC(=O)COC(=O)c2ccccc2OCC(=O)Nc2ccc(Br)cc2)c(Br)c1	/	/	-2%	/
COc1ccc(/C=C(\C#N)C(=O)NC(C)c2ccccc2)cc1O (stereo unspecified)	20µM*	i	27%	?
CN1C(=O)C[C@@](C#N)(C(=O)NCc2ccccc2)[C@H]1c1ccccc1	/	i	/	/
CCOc1ccccc1NC(=O)c1cnccn1	11µM*	i	-9%	i
